About 7,900 targets were measured; listed, in parts, are those with a hit and a random draw of the rest. About 0.6% of all pairs of compound and target were hits. A number with no mark means an inactive call.
Experiments:
Assay in all cases: log2 fold change, soluble protein after heating vs DMSO (PISA); higher = thermal stabilisation; K562 cells, 10 uM, 30 min; active = over 0.2 and 3.5 SD of the protein, either way, in both replicates (recomputed)
[1] = compound: CS(=O)(=O)c1ccc(-c2cnc(N)c(C(=O)Nc3ccccc3)n2)cc1
Outline: (§1)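 For each measurement, 10 μM compound was applied for 30 min to K562 cells at 2×10^6 cells/mL. Aliquots were heated for 3 min across 48°C-58°C, pooled, and extracted in PBS with 0.5% NP-40 at 4°C; the supernatant after 21,000xg for 90 min was soluble protein. This was quantified by TMTpro 16plex LC-MS/MS with channel sums equalised, and thermal stability was reported relative to control samples from duplicates, on a log2 fold-change scale.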

crizotinib = compound: C[C@@H](Oc1cc(-c2cnn(C3CCNCC3)c2)cnc1N)c1c(Cl)ccc(F)c1Cl [crizotinib]
Outline: as §1

[2] = compound: C[C@@H]1COCCN1C2=NC(=NC(=C2)C3(CC3)S(=O)(=O)C)C4=C5C=CNC5=CC=C4
Outline: as §1

[3] = compound: C[C@H](C1=CC=C(C=C1)C(=O)NC2=C3C=CNC3=NC=C2)N
Outline: as §1

duvelisib = compound: C[C@H](Nc1ncnc2nc[nH]c12)c1cc2cccc(Cl)c2c(=O)n1-c1ccccc1 [duvelisib]
Outline: as §1

tozasertib = compound: Cc1cc(Nc2cc(N3CCN(C)CC3)nc(Sc3ccc(NC(=O)C4CC4)cc3)n2)n[nH]1 [tozasertib]
Outline: as §1

[4] = compound: Cc1cc(SCc2sc(-c3ccc(C(F)(F)F)cc3)nc2C)ccc1OCC(=O)O
Outline: as §1

doramapimod = compound: Cc1ccc(-n2nc(C(C)(C)C)cc2NC(=O)Nc2ccc(OCCN3CCOCC3)c3ccccc23)cc1 [doramapimod]
Outline: as §1

ispinesib = compound: Cc1ccc(C(=O)N(CCCN)[C@@H](c2nc3cc(Cl)ccc3c(=O)n2Cc2ccccc2)C(C)C)cc1 [ispinesib]
Outline: as §1

gandotinib = compound: Cc1cc(Nc2cc(CN3CCOCC3)c3nc(C)c(Cc4ccc(Cl)cc4F)n3n2)n[nH]1 [gandotinib]
Outline: as §1

NAA11 (UniProt Q9BSU3)
Sequence of UniProt Q9BSU3 (Q9BSU3 whole entry, looked up): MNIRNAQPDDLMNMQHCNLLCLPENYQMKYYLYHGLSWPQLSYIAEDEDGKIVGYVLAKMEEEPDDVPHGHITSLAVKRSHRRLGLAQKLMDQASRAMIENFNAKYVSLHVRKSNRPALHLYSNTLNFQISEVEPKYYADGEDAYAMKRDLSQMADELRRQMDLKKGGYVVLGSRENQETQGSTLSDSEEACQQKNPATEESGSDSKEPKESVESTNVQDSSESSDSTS
log2 fold change [1]: 0.027
log2 fold change (crizotinib): -0.065
log2 fold change [2]: 0.006
log2 fold change [3]: 0.086
log2 fold change (duvelisib): -0.015
log2 fold change (tozasertib): 0.007
log2 fold change [4]: 0.114
log2 fold change (doramapimod): -0.037
log2 fold change (ispinesib): -0.009

NGLY1 (UniProt Q96IV0)
Sequence of UniProt Q96IV0 (Q96IV0 whole entry, looked up): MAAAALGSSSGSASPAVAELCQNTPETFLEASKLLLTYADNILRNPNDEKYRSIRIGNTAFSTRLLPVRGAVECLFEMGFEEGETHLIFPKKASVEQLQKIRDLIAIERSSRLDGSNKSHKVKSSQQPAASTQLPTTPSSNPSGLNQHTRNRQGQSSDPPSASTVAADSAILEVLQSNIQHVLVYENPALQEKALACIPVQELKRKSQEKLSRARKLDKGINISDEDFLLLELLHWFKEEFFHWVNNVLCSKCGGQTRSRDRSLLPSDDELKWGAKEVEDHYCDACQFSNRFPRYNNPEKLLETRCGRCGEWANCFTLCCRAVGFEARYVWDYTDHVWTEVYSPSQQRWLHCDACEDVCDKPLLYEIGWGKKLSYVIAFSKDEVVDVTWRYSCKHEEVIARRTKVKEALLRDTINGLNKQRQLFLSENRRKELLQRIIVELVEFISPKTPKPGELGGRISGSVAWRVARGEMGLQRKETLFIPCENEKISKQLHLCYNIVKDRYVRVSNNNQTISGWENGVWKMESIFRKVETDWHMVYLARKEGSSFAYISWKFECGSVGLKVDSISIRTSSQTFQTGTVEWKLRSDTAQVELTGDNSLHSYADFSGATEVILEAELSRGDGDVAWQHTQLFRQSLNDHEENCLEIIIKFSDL
log2 fold change [1]: 0.017
log2 fold change (crizotinib): -0.079
log2 fold change [2]: -0.01
log2 fold change [3]: 0.093
log2 fold change (duvelisib): 0.028
log2 fold change (gandotinib): -0.043
log2 fold change (tozasertib): 0.048
log2 fold change [4]: 0.032
log2 fold change (doramapimod): 0.001
log2 fold change (ispinesib): -0.059

MPP1 (UniProt Q00013)
Sequence of UniProt Q00013 (Q00013 whole entry, looked up): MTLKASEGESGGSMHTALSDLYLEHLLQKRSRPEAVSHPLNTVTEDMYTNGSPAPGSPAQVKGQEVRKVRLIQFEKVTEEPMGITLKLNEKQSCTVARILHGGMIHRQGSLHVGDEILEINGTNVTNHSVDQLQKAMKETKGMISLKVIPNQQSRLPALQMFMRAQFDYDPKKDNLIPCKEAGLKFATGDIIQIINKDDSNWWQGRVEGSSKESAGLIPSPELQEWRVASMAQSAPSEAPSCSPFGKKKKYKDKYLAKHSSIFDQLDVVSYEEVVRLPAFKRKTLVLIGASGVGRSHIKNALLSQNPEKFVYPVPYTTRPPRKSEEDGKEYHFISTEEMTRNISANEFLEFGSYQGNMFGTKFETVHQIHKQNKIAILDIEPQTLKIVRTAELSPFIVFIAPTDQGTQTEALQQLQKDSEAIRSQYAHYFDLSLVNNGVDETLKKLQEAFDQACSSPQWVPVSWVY
log2 fold change [1]: 0.064
log2 fold change (crizotinib): -0.092
log2 fold change [2]: 0.05
log2 fold change [3]: 0.001
log2 fold change (duvelisib): 0.007
log2 fold change (gandotinib): -0.073
log2 fold change (tozasertib): -0.022
log2 fold change [4]: 0.061
log2 fold change (doramapimod): 0.023
log2 fold change (ispinesib): -0.108

NCL (UniProt P19338)
Sequence of UniProt P19338 (P19338 whole entry, looked up): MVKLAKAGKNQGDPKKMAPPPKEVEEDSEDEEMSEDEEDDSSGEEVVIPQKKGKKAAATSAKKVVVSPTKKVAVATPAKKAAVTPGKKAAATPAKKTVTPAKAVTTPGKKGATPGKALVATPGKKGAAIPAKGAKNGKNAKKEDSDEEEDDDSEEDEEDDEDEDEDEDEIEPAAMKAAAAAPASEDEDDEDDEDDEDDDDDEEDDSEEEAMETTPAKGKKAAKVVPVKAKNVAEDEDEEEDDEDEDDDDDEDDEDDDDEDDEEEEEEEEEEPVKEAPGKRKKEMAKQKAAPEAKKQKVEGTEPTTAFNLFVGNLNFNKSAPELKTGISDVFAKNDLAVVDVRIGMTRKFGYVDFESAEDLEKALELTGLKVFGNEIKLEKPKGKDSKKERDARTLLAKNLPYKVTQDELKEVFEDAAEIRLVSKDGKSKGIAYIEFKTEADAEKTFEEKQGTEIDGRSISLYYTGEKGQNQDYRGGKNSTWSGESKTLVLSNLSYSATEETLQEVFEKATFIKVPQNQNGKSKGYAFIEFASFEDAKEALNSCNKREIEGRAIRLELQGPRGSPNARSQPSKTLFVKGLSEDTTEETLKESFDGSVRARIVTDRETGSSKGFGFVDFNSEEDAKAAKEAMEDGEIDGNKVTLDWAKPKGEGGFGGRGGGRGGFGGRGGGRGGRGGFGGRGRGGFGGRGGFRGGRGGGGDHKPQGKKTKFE
log2 fold change [1]: -0.136
log2 fold change (crizotinib): 0.12
log2 fold change [2]: -0.59
log2 fold change [3]: 0.428
log2 fold change (duvelisib): -0.162
log2 fold change (gandotinib): 0.315
log2 fold change (tozasertib): 0.064
log2 fold change [4]: 0.075
log2 fold change (doramapimod): 0.254
log2 fold change (ispinesib): -0.19

NMT1 (UniProt P30419)
Sequence of UniProt P30419 (P30419 whole entry, looked up): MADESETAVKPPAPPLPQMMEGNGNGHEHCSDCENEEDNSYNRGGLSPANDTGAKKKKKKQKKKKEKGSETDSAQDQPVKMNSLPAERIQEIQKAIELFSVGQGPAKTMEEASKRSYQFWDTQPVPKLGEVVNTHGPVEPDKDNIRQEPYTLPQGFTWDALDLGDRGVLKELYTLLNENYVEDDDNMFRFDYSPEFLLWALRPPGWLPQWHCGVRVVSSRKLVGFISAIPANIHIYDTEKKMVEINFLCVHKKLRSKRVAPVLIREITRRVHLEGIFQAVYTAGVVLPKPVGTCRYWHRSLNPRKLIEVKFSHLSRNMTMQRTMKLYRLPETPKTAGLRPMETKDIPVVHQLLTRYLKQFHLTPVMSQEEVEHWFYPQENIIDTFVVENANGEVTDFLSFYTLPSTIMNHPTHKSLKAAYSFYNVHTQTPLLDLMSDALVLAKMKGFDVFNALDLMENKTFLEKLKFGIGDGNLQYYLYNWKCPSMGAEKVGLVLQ
log2 fold change [1]: 0.085
log2 fold change (crizotinib): -0.17
log2 fold change [2]: -0.058
log2 fold change [3]: -0.032
log2 fold change (duvelisib): -0.003
log2 fold change (gandotinib): 0.066
log2 fold change (tozasertib): -0.012
log2 fold change [4]: -0.003
log2 fold change (doramapimod): 0
log2 fold change (ispinesib): -0.164

NPEPPS (UniProt P55786)
log2 fold change [1]: 0.019
log2 fold change (crizotinib): -0.14
log2 fold change [2]: 0.122
log2 fold change [3]: -0.039
log2 fold change (duvelisib): 0.063
log2 fold change (gandotinib): -0.03
log2 fold change (tozasertib): -0.066
log2 fold change [4]: -0.012
log2 fold change (doramapimod): 0.013
log2 fold change (ispinesib): 0.082

MRPS27 isoform 2 (UniProt Q92552)
log2 fold change [1]: -0.017
log2 fold change (crizotinib): -0.062
log2 fold change [2]: 0.005
log2 fold change [3]: 0.097
log2 fold change (duvelisib): 0.029
log2 fold change (gandotinib): 0.094
log2 fold change (tozasertib): 0.002
log2 fold change [4]: 0.096
log2 fold change (doramapimod): 0.013
log2 fold change (ispinesib): -0.304 (active)

MRPS21 (UniProt P82921)
log2 fold change [1]: 0.146
log2 fold change (crizotinib): -0.128
log2 fold change [2]: 0.07
log2 fold change [3]: 0.209
log2 fold change (duvelisib): 0.155
log2 fold change (tozasertib): 0.004
log2 fold change [4]: 0.16
log2 fold change (doramapimod): 0.037
log2 fold change (ispinesib): -0.239

NCK1 (UniProt P16333)
log2 fold change [1]: -0.077
log2 fold change (crizotinib): -0.449
log2 fold change [2]: 0.171
log2 fold change [3]: 0.162
log2 fold change (duvelisib): -0.135
log2 fold change (tozasertib): 0.061
log2 fold change [4]: 0.076
log2 fold change (doramapimod): -0.008
log2 fold change (ispinesib): -0.173

MRPS16 (UniProt Q9Y3D3)
log2 fold change [1]: 0.061
log2 fold change (crizotinib): 0.014
log2 fold change [2]: 0.028
log2 fold change [3]: 0.159
log2 fold change (gandotinib): -0.031
log2 fold change (tozasertib): 0.05
log2 fold change (doramapimod): 0.001
log2 fold change (ispinesib): -0.266

MYLK (UniProt Q15746)
log2 fold change [1]: 0.279
log2 fold change (crizotinib): 0.027
log2 fold change [3]: 0.107
log2 fold change (duvelisib): 0.009
log2 fold change (gandotinib): -0.018
log2 fold change (tozasertib): 0.327
log2 fold change [4]: 0.04
log2 fold change (doramapimod): 1.42 (active)
log2 fold change (ispinesib): -0.054

MON1A (UniProt Q86VX9)
Sequence of UniProt Q86VX9 (Q86VX9 whole entry, looked up): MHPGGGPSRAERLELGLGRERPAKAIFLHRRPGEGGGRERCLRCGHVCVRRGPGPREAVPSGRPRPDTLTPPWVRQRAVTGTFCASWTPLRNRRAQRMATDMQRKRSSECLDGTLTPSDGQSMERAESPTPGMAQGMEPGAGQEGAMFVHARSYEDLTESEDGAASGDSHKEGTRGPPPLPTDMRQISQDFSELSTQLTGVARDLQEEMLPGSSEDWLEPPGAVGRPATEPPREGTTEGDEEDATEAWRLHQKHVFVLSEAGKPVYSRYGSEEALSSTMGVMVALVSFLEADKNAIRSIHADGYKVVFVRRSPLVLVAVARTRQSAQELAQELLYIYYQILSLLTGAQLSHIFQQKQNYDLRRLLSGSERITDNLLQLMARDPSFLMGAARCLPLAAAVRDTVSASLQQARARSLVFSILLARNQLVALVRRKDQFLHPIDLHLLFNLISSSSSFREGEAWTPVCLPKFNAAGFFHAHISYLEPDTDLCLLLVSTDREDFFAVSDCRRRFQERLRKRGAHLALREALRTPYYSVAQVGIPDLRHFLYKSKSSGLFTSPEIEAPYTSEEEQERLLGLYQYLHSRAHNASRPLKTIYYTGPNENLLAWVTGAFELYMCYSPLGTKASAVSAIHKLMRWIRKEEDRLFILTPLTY
log2 fold change [1]: 0.049
log2 fold change (crizotinib): -0.559 (active)
log2 fold change [2]: 0.057
log2 fold change (duvelisib): -0.012
log2 fold change (gandotinib): 0.116
log2 fold change (tozasertib): -0.111
log2 fold change [4]: 0.011
log2 fold change (doramapimod): 0.045
log2 fold change (ispinesib): -0.153

NUP205 (UniProt Q92621)
log2 fold change [1]: 0.001
log2 fold change (crizotinib): -0.054
log2 fold change [2]: 0.002
log2 fold change [3]: -0.019
log2 fold change (duvelisib): 0.018
log2 fold change (gandotinib): -0.17
log2 fold change (tozasertib): 0.025
log2 fold change [4]: 0.094
log2 fold change (doramapimod): 0
log2 fold change (ispinesib): -0.018

PACS1 (UniProt Q6VY07)
Sequence of UniProt Q6VY07 (Q6VY07 whole entry, looked up): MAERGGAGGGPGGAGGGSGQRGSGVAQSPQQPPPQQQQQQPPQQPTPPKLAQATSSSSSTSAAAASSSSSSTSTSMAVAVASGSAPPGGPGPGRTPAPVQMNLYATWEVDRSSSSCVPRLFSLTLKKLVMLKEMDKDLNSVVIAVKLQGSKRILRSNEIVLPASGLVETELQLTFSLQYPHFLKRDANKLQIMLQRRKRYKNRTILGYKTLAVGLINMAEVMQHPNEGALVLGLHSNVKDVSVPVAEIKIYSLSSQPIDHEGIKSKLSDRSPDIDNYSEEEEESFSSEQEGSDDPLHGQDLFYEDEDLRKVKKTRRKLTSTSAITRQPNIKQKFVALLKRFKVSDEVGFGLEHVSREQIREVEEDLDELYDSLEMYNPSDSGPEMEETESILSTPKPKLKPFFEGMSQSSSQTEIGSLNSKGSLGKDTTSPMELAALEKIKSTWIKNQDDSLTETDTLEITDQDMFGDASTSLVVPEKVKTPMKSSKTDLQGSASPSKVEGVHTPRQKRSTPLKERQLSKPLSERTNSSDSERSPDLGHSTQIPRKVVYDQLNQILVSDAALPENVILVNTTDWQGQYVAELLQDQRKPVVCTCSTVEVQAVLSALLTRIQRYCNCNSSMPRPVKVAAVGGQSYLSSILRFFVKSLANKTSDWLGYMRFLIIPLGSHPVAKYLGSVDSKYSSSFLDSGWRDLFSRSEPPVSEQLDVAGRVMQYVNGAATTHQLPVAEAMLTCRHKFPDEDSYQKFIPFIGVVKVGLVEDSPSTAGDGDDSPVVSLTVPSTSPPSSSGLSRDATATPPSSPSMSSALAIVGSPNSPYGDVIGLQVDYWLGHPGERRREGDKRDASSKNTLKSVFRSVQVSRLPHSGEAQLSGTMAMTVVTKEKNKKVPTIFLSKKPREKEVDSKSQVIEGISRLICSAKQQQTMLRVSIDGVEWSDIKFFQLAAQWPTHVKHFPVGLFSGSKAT
log2 fold change [1]: 0.013
log2 fold change (crizotinib): -0.053
log2 fold change [2]: 0.051
log2 fold change [3]: -0.015
log2 fold change (duvelisib): 0.033
log2 fold change (gandotinib): -0.018
log2 fold change (tozasertib): 0
log2 fold change [4]: -0.014
log2 fold change (doramapimod): 0.06
log2 fold change (ispinesib): 0.042

NECTIN2 isoform 2 (UniProt Q92692)
log2 fold change [1]: -0.059
log2 fold change (crizotinib): 0.062
log2 fold change [2]: -0.2
log2 fold change (duvelisib): -0.248
log2 fold change (gandotinib): -0.206
log2 fold change [4]: -0.149
log2 fold change (doramapimod): -0.086
log2 fold change (ispinesib): 0.198

MPHOSPH8 isoform 2 (UniProt Q99549)
Sequence of UniProt Q99549 (Q99549 whole entry, looked up): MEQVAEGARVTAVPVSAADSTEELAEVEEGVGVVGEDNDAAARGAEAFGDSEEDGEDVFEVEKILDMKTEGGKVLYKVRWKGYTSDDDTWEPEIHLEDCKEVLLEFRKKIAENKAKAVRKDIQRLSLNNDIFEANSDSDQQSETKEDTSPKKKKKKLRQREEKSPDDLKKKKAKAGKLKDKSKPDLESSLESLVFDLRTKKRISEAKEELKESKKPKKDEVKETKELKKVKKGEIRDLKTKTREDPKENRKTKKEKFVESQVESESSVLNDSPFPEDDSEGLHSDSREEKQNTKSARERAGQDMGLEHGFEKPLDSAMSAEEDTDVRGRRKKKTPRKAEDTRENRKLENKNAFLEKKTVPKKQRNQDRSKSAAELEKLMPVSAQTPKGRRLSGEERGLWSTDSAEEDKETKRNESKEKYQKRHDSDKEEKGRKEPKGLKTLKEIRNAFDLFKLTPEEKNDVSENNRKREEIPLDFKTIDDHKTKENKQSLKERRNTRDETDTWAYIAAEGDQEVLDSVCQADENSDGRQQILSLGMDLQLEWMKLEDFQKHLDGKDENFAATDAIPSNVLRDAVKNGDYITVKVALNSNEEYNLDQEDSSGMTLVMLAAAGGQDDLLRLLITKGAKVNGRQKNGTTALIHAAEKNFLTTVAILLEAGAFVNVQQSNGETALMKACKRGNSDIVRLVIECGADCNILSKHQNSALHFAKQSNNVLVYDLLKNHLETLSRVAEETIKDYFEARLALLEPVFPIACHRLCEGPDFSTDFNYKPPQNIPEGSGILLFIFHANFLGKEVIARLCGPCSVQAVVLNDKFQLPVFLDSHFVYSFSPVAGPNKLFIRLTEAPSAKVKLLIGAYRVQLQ
log2 fold change [1]: -0.068
log2 fold change (crizotinib): -0.036
log2 fold change [2]: -0.05
log2 fold change [3]: 0.045
log2 fold change (duvelisib): -0.006
log2 fold change (tozasertib): 0.04
log2 fold change [4]: -0.018
log2 fold change (doramapimod): 0.059
log2 fold change (ispinesib): 0.18
